Compounds without any hit were thinned out: in the full panel of roughly 79,000, 15% have a hit. A number with no mark means an inactive call. Rule as the data show it: active = growth inhibition above about 70%; inactive = the rest.
Assay: NCI Yeast Anticancer Drug Screen. Data for the mlh1 rad18 strain (AID 175)
Conditions: S. cerevisiae mlh1 rad18 strain growth inhibition; at 50.0 µM; stronger effect = higher value
Method in brief: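 Cells of a genetically altered yeast strain, deficient in DNA damage repair, were treated with compound. Their growth was then compared with that of vehicle-treated cultures to give inhibition.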

In order of falling growth inhibition:
1. C=C(C)c1ccc(B2Nc3ccccc3N2)cc1  58.5%
2. C/C(=N/NC(=S)Nc1cccc(Cl)c1)c1cccc(/C(C)=N\NC(=S)Nc2cccc(Cl)c2)n1  56.9%
3. CCCC(=O)Nc1cc(C(=O)N2C[C@@H]3C[C@]34C2=CC(=O)c2[nH]cc(C)c24)n(COC)c1  47.4%
4. O=C1C(O)=CC(=C(c2ccccc2)c2ccccc2)c2cc(Br)ccc21  34.1%
5. CCCCCCCCCO/N=C\c1c2c(O)c3c(O)c(C)c4c(c3c1O)C(=O)C(C)(O/C=C\C(OC)C(C)C(OC(C)=O)C(C)C(O)C(C)C(O)C(C)/C=C\C=C(\C)C(=O)N2)O4 (stereo not given)  30.8%
6. CCOC(=O)NCc1ccccc1  20.1%
7. O=C(Cc1ccccc1)NN1C(=O)/C(=C\c2ccc(O)cc2)SC1=Nc1ccccc1  19.9%
8. COC(=O)C1C(O)C(C)C(O)OC1C(C)C(O)C(C)/C=C\C=C(/C)C(=O)Nc1c(C)c(OC(C)=O)c2c(c1O)C(=O)C(C)=C1OCOC(/C(C)=C/C(C)=O)=C12 (stereo not given)  17.6%
9. COc1ccc2nc(-c3ccc(F)cc3)cc(C(=O)O)c2c1  17.1%
10. CCCCCC(CN(C)C)C(=O)CC(SCC)c1ccccc1 (stereo not given)  16.8%
11. CC1(O)CC2(O)C=CC3=C(C(=O)c4cccc(O)c4C3=O)C2(O)C(=O)C1O (stereo not given)  16.6%
12. CCCC(CCC(C)=O)[N+](=O)[O-] (stereo not given)  12%
13. N#CCc1nc(-c2ccccc2)n[nH]1  11.7%
14. COC(=O)c1ccc(/C=C2\CCc3ccccc3C2=O)cc1  11.2%
15. CC1(C)CC(OP(=O)(c2ccccc2)c2ccccc2)CC(C)(C)N1O  11.2%
16. O=C1c2c(c3c4ccccc4[nH]c3c3[nH]c4ccccc4c23)C(=O)N1Cc1ccccc1  10.2%
17. Cc1ccccc1NC(=O)/C=C\C(=O)O  10.2%
18. CCc1ccccc1NOC  9.65%
19. CCCCCCCC(=O)NC(O)C(Cl)(Cl)C(C)Cl (stereo not given)  9.35%
20. Cc1ccc(N=Cc2cccs2)c(Br)c1  5.95%
21. CCN(CC)CCC1CCNCC1  5.75%
22. OC12C=CC(CCCC1)O2 (stereo not given)  4.9%
23. C=CCC1CCC/C1=N\O (stereo not given)  3.9%
24. O=c1c2cnc3cc(Cl)ccc3c2[nH]n1-c1ccc(Cl)cc1  2.9%
25. O=C(NO)c1c(F)c(F)c(C(=O)NO)c(F)c1F  2.1%
26. NC(CCC(=O)NC(CSSCCCCS(=O)O)C(=O)NCC(=O)O)C(=O)O (stereo not given)  1.4%
27. COc1ccc(C/C=N/Nc2ccc([N+](=O)[O-])cc2[N+](=O)[O-])cc1OC  -0.55%
28. CCN(CC)C(=O)CC(C)(C)O  -1.6%
29. COC(=O)CCSCCC(=O)OC  -1.95%
30. COc1cc(CC(=O)O)c(Br)cc1C  -2.65%
31. C[P+]1(CCc2ccc(Cl)cc2)CC=CC1  -3.95%
32. CN1C/C(=C\c2ccco2)c2nc(N)nc(-c3ccco3)c2C1  -4.15%
33. CCCCCCCCCCCCC1CC(=O)OC1=O (stereo not given)  -8.85%
34. Cc1cccc(C2=C/C(=C(\SS/C(C(=O)c3ccc(OCC(=O)O)c(Cl)c3Cl)=C3\C=C(c4cccc(C)c4)SS3)C(=O)c3ccc(OCC(=O)O)c(Cl)c3Cl)SS2)c1  -10.7%
35. O=C(Cc1ccccc1C(=O)O)c1ccccc1  -13.3%
36. CCOC(=O)Cc1c(Cc2[nH]c(C(=O)OCc3ccccc3)c(CC(=O)OCC)c2CC(=O)OCC)[nH]c(C(=O)OCc2ccccc2)c1CC(=O)OCC  -17.3%
37. O=C(CP(c1ccccc1)c1ccccc1)c1cccc(C(=O)CP(c2ccccc2)c2ccccc2)c1  -19.4%
38. NCCCCC(N)C(=O)O.[Cu+2] (stereo not given)  -22.8%
39. NC(=O)c1ccccc1C(N)=O  -31.9%
40. O=c1c2cc3c(=O)n(O)c(=O)c3cc2c(=O)n1O  -90.4%

Source: PubChem BioAssay (NCI)
